This note sets out measurements from PubChem BioAssay (EPA / NIEHS).

Molecules are shown by their SMILES. Activity calls are given as the source filed them. How the source made its calls: active means hit-call score of the fitted dose curve at least 0.9, where 1 is the maximum; inactive means score below 0.9.

Common to all, as to settings: mRNA level, 48 h; actives raise or lower the signal
Read-out in assay [1]: ATP-citrate lyase (ACLY), ACLY (gene 47)
Nature of the assay: LTEA_HepaRG_ACLY: Life Technologies and Expression Analysis (LTEA) Assay for ATP-citrate lyase (ACLY) using HepaRG (AID 2283466). In outline: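 ACLY mRNA quantified by qRT-PCR on Fluidigm arrays against three housekeeping genes, after 48 h chemical treatment of HepaRG cells (top concentration 100 uM, half-log steps, 0.5% DMSO vehicle). Up- or down-regulation fitted relative to DMSO.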

Read-out in assay [2]: Peroxisomal acyl-coenzyme A oxidase 1 (ACOX1) gene, ACOX1 (gene 51)
The assay is described as follows: LTEA_HepaRG_ACOX1: Life Technologies and Expression Analysis (LTEA) Assay for Peroxisomal acyl-coenzyme A oxidase 1 (ACOX1) gene using HepaRG (AID 2283467). In outline: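 ACOX1 transcript levels were quantified by TaqMan qRT-PCR against three housekeeping genes after 48 h chemical exposure of differentiated human HepaRG cells. Exposure used eight half-log steps topping at 100 uM, 0.5% DMSO vehicle, in duplicate. Bidirectional curve fits were made relative to DMSO.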

Read-out in assay [3]: Alkaline Phosphatase, Placental (ALPP) gene, ALPP (gene 250)
The assay is described as follows: LTEA_HepaRG_ALPP: Life Technologies and Expression Analysis (LTEA) Assay for Alkaline Phosphatase, Placental (ALPP) gene using HepaRG (AID 2283468).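 On AC50: differentiated human HepaRG liver cells in serum-free induction medium.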 In outline:
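ALPP transcript level, measured by qRT-PCR and normalized to three housekeeping genes (ACTB, GAPDH, POLR2A), after 48 h dosing of differentiated HepaRG in serum-free induction medium. Top concentration 100 uM with half-log dilutions (8 points, 0.5% DMSO, duplicates); bidirectional fitting relative to DMSO.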

Read-out in assay [4]: Bcl-2 (BAD) gene, BAD (gene 572)
Nature of the assay: LTEA_HepaRG_BAD: Life Technologies and Expression Analysis (LTEA) Assay for Bcl-2 (BAD) gene using HepaRG (AID 2283469). In outline: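 Read-out: qRT-PCR of BAD mRNA, normalized to three housekeeping genes. Human HepaRG cultures got 48 h chemical exposure in 0.5% DMSO, duplicate eight-point half-log series topping at 100 uM. Gain or loss of signal fitted versus DMSO vehicle.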

Read-out in assay [5]: Bcl-2 (BAX) gene, BAX (gene 581)
The assay is described as follows: LTEA_HepaRG_BAX: Life Technologies and Expression Analysis (LTEA) Assay for Bcl-2 (BAX) gene using HepaRG (AID 2283470). In outline:
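qRT-PCR read-out of BAX mRNA, normalized to three housekeeping genes, after 48 h chemical exposure of human HepaRG cells in serum-free induction medium; eight-point half-log series, top 100 uM, 0.5% DMSO vehicle; bidirectional fit versus DMSO.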

Read-out in assay [6]: adenosine kinase (ADK) gene, ADK (gene 132)
The assay is described as follows: LTEA_HepaRG_ADK: Life Technologies and Expression Analysis (LTEA) Assay for adenosine kinase (ADK) gene using HepaRG (AID 2283471). In outline: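 HepaRG (human liver), 48 h chemical exposure, 8-pt half-log series, top 100 uM, 0.5% DMSO vehicle. Readout: ADK mRNA by qRT-PCR vs housekeeping genes; bidirectional curve fit relative to DMSO baseline.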

Read-out in assay [7]: Alpha-fetoprotein (AFP) gene, AFP (gene 174)
The assay is described as follows: LTEA_HepaRG_AFP: Life Technologies and Expression Analysis (LTEA) Assay for Alpha-fetoprotein (AFP) gene using HepaRG (AID 2283472). In outline:
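qRT-PCR (Fluidigm TaqMan) readout of AFP transcript, normalized to three housekeeping genes, fitted bidirectionally against 0.5% DMSO baseline. HepaRG cells received chemicals for 48 h in serum-free induction medium, top concentration 100 uM, half-log steps.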

Read-out in assay [8]: BCL2L11 (gene 10018)
Nature of the assay: LTEA_HepaRG_BCL2L11: Life Technologies and Expression Analysis (LTEA) Assay for Bcl-2 (BCL2L11) gene using HepaRG (AID 2283473). In outline:
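BCL2L11 transcript levels are measured by Fluidigm qRT-PCR, normalized to three housekeeping genes. HepaRG cultures were plated 48 h, then treated 48 h with test chemical (top 100 uM, half-log, 0.5% DMSO vehicle); curves were fitted bidirectionally against DMSO.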

Read-out in assay [9]: Apolipoprotein A-V (APOA5) gene, APOA5 (gene 116519)
The assay is described as follows: LTEA_HepaRG_APOA5: Life Technologies and Expression Analysis (LTEA) Assay for Apolipoprotein A-V (APOA5) gene using HepaRG (AID 2283474). In outline: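 APOA5 transcript levels were quantified by qRT-PCR, normalized to three housekeeping genes, after 48 h chemical treatment of HepaRG cells (8 points, 100 uM maximum, half-log steps, 0.5% DMSO). Curves fitted in both directions against vehicle.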

Read-out in assay [10]: Apoptosis regulator Bcl-2 (Homo sapiens) (UniProt P10415)
The assay is described as follows: LTEA_HepaRG_BCL2: Life Technologies and Expression Analysis (LTEA) Assay for Bcl-2 gene using HepaRG (AID 2283475).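 Further: BCL2 transcript by TaqMan qRT-PCR normalised to ACTB GAPDH and POLR2A.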 In outline: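 qRT-PCR read-out (Fluidigm TaqMan) of BCL2 transcript, normalised to three housekeeping genes, after 48 h chemical exposure of HepaRG cells; 8-point half-log series, top 100 uM, 0.5% DMSO vehicle. Gain or loss of signal fitted relative to DMSO baseline.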

Sequence of Apoptosis regulator Bcl-2 (Homo sapiens) (P10415 whole entry, looked up): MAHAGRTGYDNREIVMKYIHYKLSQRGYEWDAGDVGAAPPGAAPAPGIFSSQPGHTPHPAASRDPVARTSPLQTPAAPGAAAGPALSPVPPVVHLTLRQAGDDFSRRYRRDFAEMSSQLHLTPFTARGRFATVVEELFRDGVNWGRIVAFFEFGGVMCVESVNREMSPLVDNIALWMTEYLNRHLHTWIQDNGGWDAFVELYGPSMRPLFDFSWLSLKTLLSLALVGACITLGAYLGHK

`CCOP(=O)(SC(C)CC)N1CCSC1=O` (stereo not given): the molecule was called inactive in assay [1], in assay [2], in assay [3], in assay [4], in assay [5] and in assay [6]. In addition, the molecule was called inactive in [7], in assay [8], in assay [9] and in assay [10].

Take `CCOP(=O)(NC(C)C)Oc1ccc(SC)c(C)c1` (stereo not given): the call in assay [1], in assay [2], in assay [3], in assay [4], in assay [5] and in assay [6] was inactive. Moreover, the result in [8], in [9] and in assay [10] was inactive. Also, the concentration at half-maximal activity (AC50) in assay [7] was 16.5 µM (active).

Turning to `CN(C)C(=O)Nc1cccc(C(F)(F)F)c1`, the call in assay [1], in [2], in assay [3], in assay [4], in assay [5] and in assay [6] was inactive. Also, the molecule was called inactive in [7], in [9] and in assay [10]. Also, the half-maximal activity concentration (AC50) in assay [8] is 50 µM (active).

`Cc1ccn2nc(S(=O)(=O)Nc3c(F)cccc3F)nc2n1`: the call in [1], in assay [2], in assay [3], in assay [4], in assay [5] and in [6] was inactive. Besides, the result in assay [7], in [8], in [9] and in assay [10] was inactive.

For `CC1=NNC(=O)N(/N=C/c2cccnc2)C1`, the call in [1], in assay [2], in assay [3], in [4], in [6] and in assay [7] was inactive. Also, the result in [8], in [9] and in assay [10] was inactive.

`S=C1NCCN1`: the molecule was called inactive in assay [1], in assay [3], in [4], in [5], in assay [7] and in [8]. The molecule was classed as inactive in assay [9] and in assay [10]. Moreover, the half-maximal activity concentration (AC50) in assay [2] was 0.232 µM (active); in [6], 12.6 µM (active).

`CSc1nc(NC(C)C)nc(NC(C)C)n1`: the outcome in assay [1], in [2], in [4], in [5], in [6] and in assay [8] was inactive. For the same molecule, the outcome in assay [10] was inactive. For the same molecule, the half-maximal activity concentration (AC50) in [7] and in assay [9] was 50 µM (active) in each case.

With `Cc1cc(C2CC2)nc(Nc2ccccc2)n1`, the molecule was classed as inactive in [1], in assay [2], in assay [3], in assay [4], in assay [5] and in assay [6]. In addition, the molecule was classed as inactive in [7], in [8], in assay [9] and in assay [10].

On to `CCC(CC)Nc1c([N+](=O)[O-])cc(C)c(C)c1[N+](=O)[O-]`, for which the AC50 is 89.4 µM (active) in [1] and 50 µM (active) in assay [7]. Further, the result in assay [2], in [3], in [4], in assay [5], in [6] and in assay [8] was inactive. Besides, in assay [10], the outcome was inactive.

As for `Nc1nc(N)nc(NC2CC2)n1`, the molecule was called inactive in assay [1], in assay [2], in assay [3], in [4], in assay [5] and in assay [6]. The molecule was classed as inactive in assay [7], in assay [8], in assay [9] and in assay [10].

As to `C[Si](Cn1cncn1)(c1ccc(F)cc1)c1ccc(F)cc1`, the molecule was called inactive in assay [1], in [6] and in assay [8]. Further, the AC50 was 40.9 µM (active) in assay [2]; 50 µM (active) in assay [3]; 78.9 µM (active) in assay [5]; 25.4 µM (active) in [7]; 15.8 µM (active) in [9]; 35 µM (active) in [10].

With `CCc1cccc(C)c1N(C(=O)CCl)C(C)COC` (stereo not given), the call in [2], in assay [3], in assay [4], in [5], in assay [6] and in assay [8] was inactive. In addition, the molecule was classed as inactive in assay [9] and in assay [10]. In [7], the AC50 is 77.1 µM (active).

For `CCNc1nc(Cl)nc(NC(C)(C)C#N)n1`, the outcome in assay [1], in [2], in assay [3], in assay [4], in assay [5] and in assay [6] was inactive. In addition, the molecule was called inactive in assay [7], in [8], in assay [9] and in assay [10].

Turning to `CCOP(=S)(OCC)Oc1ccc([N+](=O)[O-])cc1`, the call in [1], in assay [2], in assay [3], in assay [4], in assay [5] and in assay [6] was inactive. Moreover, the outcome in [8], in [9] and in [10] was inactive. The concentration at half-maximal activity (AC50) in assay [7] is 2.4 µM (active).

Regarding `COc1cccc(C(=O)NN(C(=O)c2cc(C)cc(C)c2)C(C)(C)C)c1C`, the molecule was called inactive in assay [1], in [2], in [3], in [4], in [5] and in [6]. Besides, the molecule was called inactive in [8], in [9] and in assay [10]. The half-maximal activity concentration (AC50) in assay [7] is 7.69 µM (active).

For `CNc1cnn(-c2cccc(C(F)(F)F)c2)c(=O)c1Cl`, the outcome in assay [1], in [2], in assay [3], in assay [4], in assay [5] and in assay [6] was inactive. The molecule was called inactive in [8], in assay [9] and in assay [10]. The concentration at half-maximal activity (AC50) in [7] is 22 µM (active).

As for `O=c1ccc(=O)[nH][nH]1`, the result in assay [1], in assay [2], in assay [3], in assay [4], in assay [5] and in assay [6] was inactive. Besides, the call in assay [7], in assay [8], in assay [9] and in assay [10] was inactive.

Turning to `CC1(C(=O)Nc2ccc(O)c(Cl)c2Cl)CCCCC1`, the outcome in [1], in assay [2], in assay [3], in assay [4], in [5] and in [6] was inactive. The result in assay [7], in assay [8], in [9] and in assay [10] was inactive.
